From ChEMBL document CHEMBL4513141, “CO-ADD screening of NIH (USA) - Clinical Collection” (2021)
Entries with a potency or affinity are not part of this list.

What follows are compounds tested on Klebsiella pneumoniae. Conditions: Concentration 20 uM; ASSAY_TEST Inhibition of Bacterial Growth; detection method Absorption (OD600); MEDIA CAMHB; plate type 384well; NBS; CORNING #3640; time 18 hr.
`COc1cc(C[C@@H](CO)[C@H](CO)Cc2ccc(O)c(OC)c2)ccc1O` [(+)-SECOISOLARICIRESINOL] was tested, and the Inhibition was 5.83%. Work on `CNC(=C[N+](=O)[O-])NCCSCc1csc(CN(C)C)n1` [NIZATIDINE] yielded an Inhibition of 14.45%. For `CC(C)(C)C(O)/C=C/c1ccc2c(c1)OCO2` (configuration not stated) [STIRIPENTOL], the Inhibition was 6.61%. With `NS(=O)(=O)c1cc2c(cc1Cl)NCNS2(=O)=O` [HYDROCHLOROTHIAZIDE] the Inhibition was 14.61%. For `CCN(CC)CC(=O)Nc1c(C)cccc1C` [LIDOCAINE], the Inhibition was 14.92%. With `CC(O)CO.N[C@@H](C(=O)N[C@@H]1C(=O)N2C(C(=O)O)=C(CSc3c[nH]nn3)CS[C@H]12)c1ccc(O)cc1` the Inhibition was 6.28%. `C#C[C@]1(O)CC[C@H]2[C@@H]3CCc4cc(O)ccc4[C@H]3CC[C@@]21C` [ETHINYL ESTRADIOL] showed an Inhibition of 16.78%. `Cc1sc(N)c(C(=O)c2cccc(C(F)(F)F)c2)c1C` was tested, and the Inhibition was 7%. `COc1cc(C(=O)NC2CCCNC2)cc(OC)c1OC` (configuration not stated) [TROXIPIDE] gave an Inhibition of 14.93%. In the case of `CCOC(=O)C1=C(C)NC(C)=C(C(=O)OC)C1c1cccc([N+](=O)[O-])c1` (configuration not stated) [NITRENDIPINE], the Inhibition is reported as 3.96%. `CC(C)NCC(O)COc1ccc(CC(N)=O)cc1` (configuration not stated) [ATENOLOL] showed an Inhibition of 8.57%. In the case of `O=C1N=C([O-])NC1(c1ccccc1)c1ccccc1.[Na+]` [PHENYTOIN SODIUM], the Inhibition is reported as 7.94%. With `Cl.Cn1c(NCCN(CCO)CCCc2ccc([N+](=O)[O-])cc2)cc(=O)n(C)c1=O` the Inhibition was 3.03%. `C[C@@H]1C[C@H]2[C@@H]3C[C@H](F)C4=CC(=O)C(Cl)=C[C@]4(C)[C@@]3(F)[C@@H](O)C[C@]2(C)[C@@]1(O)C(=O)CO` [HALOMETASONE] showed an Inhibition of 3.82%. Work on `NC(=O)N1c2ccccc2CC(=O)c2ccccc21` [OXCARBAZEPINE] yielded an Inhibition of 3.69%. With `CN1CCN(CCCN2c3ccccc3Sc3ccc(Cl)cc32)CC1.O=C(O)/C=C\C(=O)O.O=C(O)/C=C\C(=O)O` [PROCHLORPERAZINE MALEATE] the Inhibition was 14.2%. For `C[C@]12C=CC(=O)C=C1CC[C@@H]1[C@@H]2C(=O)C[C@@]2(C)[C@H]1CC[C@]2(O)C(=O)CO` [PREDNISONE], the Inhibition was 18.73%. In the case of `O.OC[C@H]1O[C@@H](n2cnc3c(NC4CCCC4)nc(Cl)nc32)[C@@H](O)C1O` (some centres not stated), the Inhibition is reported as 3.81%. `CC(=O)O[C@H]1C[C@@H]2CC[C@@H]3[C@H](CC[C@@]4(C)[C@H]3C[C@H]([N+]3(C)CCCCC3)[C@@H]4OC(C)=O)[C@@]2(C)C[C@@H]1N1CCCCC1.[Br-]` [VECURONIUM BROMIDE] was tested, and the Inhibition was -0.14%. For `CS(=O)(=O)O.Oc1ccc(C2CNCCc3c2cc(O)c(O)c3Cl)cc1` (configuration not stated) [FENOLDOPAM MESYLATE], the Inhibition was 10.68%. Compound `O=C(C1CCCCC1)N1CC(=O)N2CCc3ccccc3C2C1` (configuration not stated) [PRAZIQUANTEL] has an Inhibition of 12.45%. `CN1CCC(=C2c3ccccc3C=Cc3ccccc32)CC1.Cl` [CYPROHEPTADINE HYDROCHLORIDE] showed an Inhibition of 17.49%. `CN1CC(=O)N2[C@H](c3ccc4c(c3)OCO4)c3[nH]c4ccccc4c3C[C@@H]2C1=O` gave an Inhibition of 2.98%. For `COc1ccccc1OCCNCC(O)COc1cccc2[nH]c3ccccc3c12` (configuration not stated) [CARVEDILOL], the Inhibition was 14.17%. `CN1CCN(c2nc3cc(C(F)(F)F)ccc3n3cccc23)CC1.O=C(O)/C=C\C(=O)O.O=C(O)/C=C\C(=O)O` showed an Inhibition of 7.65%. In the case of `CC[C@H]1OC(=O)[C@H](C)C(=O)[C@H](C)[C@@H](O[C@@H]2O[C@H](C)C[C@H](N(C)C)[C@H]2O)[C@](C)(OC)C[C@@H](C)C(=O)[C@H](C)[C@@H]2N(CCCCn3cnc(-c4cccnc4)c3)C(=O)O[C@@]21C`, the Inhibition is reported as 3.48%. `COC(=O)C1=C(C)NC(C)=C(C(=O)OCCN(C)Cc2ccccc2)C1c1cccc([N+](=O)[O-])c1.Cl` (configuration not stated) [NICARDIPINE HYDROCHLORIDE] gave an Inhibition of -5.88%. In the case of `CC(CCCCC(=O)Nc1ccc(C(F)(F)F)cc1)NCCc1c[nH]cn1.O=C(O)/C=C\C(=O)O.O=C(O)/C=C\C(=O)O` (configuration not stated), the Inhibition is reported as 6.44%. In the case of `CC(=CCC1=C(C)C(=O)c2ccccc2C1=O)CCCC(C)CCCC(C)CCCC(C)C` (configuration not stated), the Inhibition is reported as 6.75%. For `CC1(C)S[C@@H]2[C@H](/N=C/N3CCCCCC3)C(=O)N2[C@H]1C(=O)O` [AMDINOCILLIN], the Inhibition was 18.13%. In the case of `N=c1cc(N2CCCCC2)nc(N)n1O`, the Inhibition is reported as 8.77%. In the case of `Cl.Clc1ccc2nsnc2c1NC1=NCCN1` [TIZANIDINE HYDROCHLORIDE], the Inhibition is reported as 10.36%. Compound `O=[N+]([O-])c1cccc2cn[nH]c12` [7-NITROINDAZOLE] has an Inhibition of 13.1%. For `NC(=O)c1cnccn1` [PYRAZINAMIDE], the Inhibition was 10.9%. In the case of `CCCNC(=O)NS(=O)(=O)c1ccc(Cl)cc1` [CHLORPROPAMIDE], the Inhibition is reported as 11.38%. Work on `CCN(CC)CCOC(=O)C1(C2CCCCC2)CCCCC1.Cl` [DICYCLOMINE HYDROCHLORIDE] yielded an Inhibition of 5.74%. `CC1=C(/C=C/C(C)=C/C=C/C(C)=C\C(=O)O)C(C)(C)CCC1` [ISOTRETINOIN] gave an Inhibition of 9.94%.
